GSIS activator = primary screen for activators of insulin secretion dependent on glucose, INS-1E cells, GLuc reporter luminescence; AID 743287; INS-1E GLuc reporter insulin secretion, 2-3 h; hit rate 0.61% among 370,000; activation, % at 16.6 µM;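 active means lowest replicate activation of at least 40%, so every replicate reaches that level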;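 further: 0% = median of neutral control wells and 100% = median of IBMX positive control wells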
NRP1-CendR mod = NRP-1/CendR interaction modulation | O14786 | hit rate 0.85% among 360,000 | inhibition, % at 25 µM | FAM-RPARPAR peptide binding to NRP-1, fluorescence polarization;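 active means inhibition or corrected inhibition above about 18%, plus a signal ratio from 0.5 to 1.5, limit read from the data, passing the limit was not always enough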
Target sequence (O14786 whole entry, looked up): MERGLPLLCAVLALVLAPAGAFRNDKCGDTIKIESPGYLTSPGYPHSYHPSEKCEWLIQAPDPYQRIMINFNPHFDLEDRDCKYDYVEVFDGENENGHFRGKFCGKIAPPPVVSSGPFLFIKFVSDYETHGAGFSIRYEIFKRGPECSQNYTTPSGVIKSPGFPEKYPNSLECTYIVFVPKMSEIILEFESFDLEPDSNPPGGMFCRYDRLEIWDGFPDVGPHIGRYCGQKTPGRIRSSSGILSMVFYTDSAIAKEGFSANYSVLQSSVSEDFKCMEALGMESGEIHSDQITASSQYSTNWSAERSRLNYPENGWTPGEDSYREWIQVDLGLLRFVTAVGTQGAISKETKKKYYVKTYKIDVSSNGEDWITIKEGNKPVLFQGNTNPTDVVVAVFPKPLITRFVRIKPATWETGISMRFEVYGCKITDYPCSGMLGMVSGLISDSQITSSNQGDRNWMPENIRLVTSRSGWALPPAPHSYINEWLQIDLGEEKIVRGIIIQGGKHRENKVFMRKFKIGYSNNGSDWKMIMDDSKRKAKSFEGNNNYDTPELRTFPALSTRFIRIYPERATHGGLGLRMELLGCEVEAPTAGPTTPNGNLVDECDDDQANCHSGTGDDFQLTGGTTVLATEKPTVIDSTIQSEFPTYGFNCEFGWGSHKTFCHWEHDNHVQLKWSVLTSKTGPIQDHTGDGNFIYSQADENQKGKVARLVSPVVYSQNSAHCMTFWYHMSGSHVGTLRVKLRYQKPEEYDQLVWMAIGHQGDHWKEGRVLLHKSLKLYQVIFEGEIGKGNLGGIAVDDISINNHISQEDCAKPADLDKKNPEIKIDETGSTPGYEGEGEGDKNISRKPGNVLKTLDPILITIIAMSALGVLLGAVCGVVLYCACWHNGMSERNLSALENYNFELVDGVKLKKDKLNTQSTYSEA
ARNT TACC3 PPI = disruptors of human ARNT/TACC3 interaction. inhibition, % at 9.99 µM. Q9Y6A5. AlphaScreen His-ARNT PAS-B/GST-TACC3 binding, luminescence; TACC3 fragment carries E629A point mutation. AID 623870. hit rate 0.66% among 390,000;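 active means mean inhibition of replicates at least 50% and at least half of replicates each reaching 50%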;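 further: 0% = complete ARNT plus TACC3 wells and 100% = ARNT alone without TACC3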
iPSC survival up = hiPSC single-cell survival enhancement; AID 602274; survival enhancement, % at 20 µM; ATPlite luminescence; 100% = ROCK inhibitor wells, 0% = DMSO; hit rate 0.044% among 360,000; in the data active means survival enhancement above about 18%;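 further: cells exposed to compounds for 16 hours before the ATP read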
ABCB6 inh MLPCN = inhibitors of human ABC transporter ABCB6; K562-ABCB6 porphyrin accumulation, flow cytometry, 1 h; stronger effect = lower value; fluorescence ratio to DMSO, % at 10 µM; hit rate 0.19% among 360,000;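 active means fluorescence ratio to DMSO below 75%, the collection mean minus 3 SD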;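 further: signal is porphyrin accumulated inside mitochondria; 100% equals median channel fluorescence of DMSO control wells; lower ratio means ABCB6 inhibition with less porphyrin fluorescence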
Starred values were filed as active, the others as inactive; . = not tested or not shown; + = active, no number. Only some compounds are listed: those with a hit (about 1.8% of all), similar ones and a draw of the others.

SMILES	GSIS activator	NRP1-CendR mod	ARNT TACC3 PPI	iPSC survival up	ABCB6 inh MLPCN
Cc1ccc2oc(=O)c(/C=C(\O)c3ccccc3)nc2c1	-15	42*	-3	0	93
Cc1cc(C)cc(N(C(=O)c2csnn2)C(C(=O)NC2CCCCC2)c2cccnc2)c1 (stereo not given)	1	-2	.	-1	105
CCOc1nc(NC(=O)NS(=O)(=O)Oc2ccccc2Cl)nc(-c2ccccc2)n1	60*	-3	-4	0	102
C[C@@H]1CN([C@@H](C)CO)C(=O)c2cc(NC(=O)NC3CCCCC3)ccc2O[C@@H]1CN(C)Cc1ccc(-c2ccccc2)cc1	-16	.	16	.	.
Cc1cccc(C)c1NC(=O)c1csc([C@@H]2O[C@H](CO)[C@H](O)[C@H](O)[C@H]2O)n1	53*	-11	.	-2	97
COc1ccc(C(=O)NC2CCCc3ccccc32)cc1 (stereo not given)	4	7	-4	2	96
COC(=O)C(NC(=O)CCC(=O)N[C@@H](C(=O)OC)c1ccccc1)c1ccccc1 (stereo not given in full)	-1	25*	1	3	96
C[C@@H]1CN([C@H](C)CO)C(=O)c2cc(NC(=O)c3ccncc3)ccc2O[C@@H](C)CCCCO[C@@H]1CN(C)Cc1ccncc1	15	.	-4	.	.
COc1ccccc1-c1cnc2c(c1)C(=O)N([C@@H](C)CO)C[C@@H](C)[C@@H](CN(C)C(C)=O)O2	-3	4	-5	-1	95
CCCC#Cc1cnc2c(c1)C(=O)N([C@H](C)CO)C[C@H](C)[C@H](CN(C)C(=O)c1ccc(F)cc1)O2	-15	.	3	.	.
CC(/C=C/c1ccccc1)=N\NC(=O)CCc1ccccc1	-7	24*	-6	-1	98
Cc1nn(CC(=O)NCCCN2CCN(C)CC2)c(=O)c2cc(-c3ccccc3)nn12	5	6	4	0	103
OCC1OC(c2ccc(O)cc2O)C(O)C1O (stereo not given)	20	29*	.	-1	98
COCC(=O)N1C[C@@H](C)[C@H](OC)CN(C)C(=O)c2ccc(NC(=O)c3cnccn3)cc2OC[C@H]1C	-1	.	.	.	.
NC(=O)c1ccsc1NC(=O)COC(=O)CNC(=O)c1ccc(Cl)cc1	50*	-1	-2	0	105
COC(=O)[C@]1(Cc2ccccc2)N[C@H](c2ccc(-c3ccc(OC)cc3)cc2)[C@@H]2C(=O)N(C)C(=O)[C@@H]21	-9	3	-3	-3	96
CC(C)NC(=O)Nc1ccc2c(c1)C(=O)N([C@H](C)CO)C[C@H](C)[C@@H](CN(C)S(=O)(=O)c1cccs1)OCCCC[C@H](C)O2	-1	.	-5	.	.
C[C@H](CO)N1C[C@H](C)[C@H](CN(C)S(=O)(=O)c2ccccc2)Oc2c(NC(=O)Nc3ccc(C(F)(F)F)cc3)cccc2C1=O	-27	.	.	.	.
Cc1cc(C(=O)COC(=O)C23CC4CC(CC(O)(C4)C2)C3)c(C)n1-c1c(C)n(C)n(-c2ccccc2)c1=O	24	8	-1	0	95
CO[C@@H]1CN(C)C(=O)c2cc(NS(C)(=O)=O)ccc2OC[C@H](C)N(Cc2ccccn2)C[C@H]1C	11	.	.	.	.
COC(C[C@@H]1O[C@H]1C(=O)COCc1ccccc1)OC	-2	28*	-5	0	93
COc1ccc(NC(=O)N(C)C[C@@H]2Oc3c(NS(=O)(=O)c4cccs4)cccc3C(=O)N([C@H](C)CO)C[C@@H]2C)cc1	-28	.	-3	.	.
CCOC(=O)N1CCN(C(=O)c2cc3n(n2)C(C(F)(F)F)CC(c2ccc4c(c2)OCO4)N3)CC1 (stereo not given)	6	22*	-1	-1	98
Cc1cccc(-c2ccc(C3[C@@H]4CN(Cc5cccc(F)c5)C[C@H]3N4)cc2)c1 (stereo not given in full)	70*	.	.	.	.
O=C(O)c1ccc(S(=O)(=O)N2CCC3(CC2)CC(=O)c2ccccc2O3)cc1	50*	-2	-6	0	99
SMILES	GSIS activator	NRP1-CendR mod	ARNT TACC3 PPI	iPSC survival up	ABCB6 inh MLPCN
CCN(C[C@H]1N[C@@](Cc2ccccc2)(C(=O)OC)[C@H]2C(=O)N(Cc3ccccc3)C(=O)[C@@H]12)S(=O)(=O)c1ccc(OC)cc1	-20	26*	-3	3	98
COc1ccc(NC(=O)COc2ccc(C(=O)NC3CCCc4ccccc43)cc2OC)cc1 (stereo not given)	176*	6	3	0	118
O=C(NC1CCCCC1)N[C@@H]1CC[C@@H](CCNS(=O)(=O)c2ccc(Cl)cc2)O[C@H]1CO	-10	.	-3	.	.
C/C(=C\c1ccccc1)C(=O)N1CCN(c2cccc(C(F)(F)F)c2)CC1	-20	29*	-1	0	105
COc1cc(NC(=O)CCc2nnc3ccc(N4CCC(C)CC4)nn23)cc(OC)c1	-2	0	-4	0	101
Cc1ccccc1-c1cc(C(=O)NCc2cccc(Br)c2)n(CC2CC(c3cccnc3)=NO2)n1 (stereo not given)	-5	24*	-3	0	96
CCOC(=O)c1nccnc1C(=O)Nc1cccc(C(F)(F)F)c1	6	8	-4	-1	90
Clc1cccc(-c2ccc(CNCc3ccccn3)o2)c1	.	0	74*	-1	102
O=C(Oc1c(CN2CCOCC2)cc(Cl)c2cccnc12)c1ccccc1F	-11	-11	66*	1	91
COc1ccc(N2CC(C(=O)N3CCc4ccccc43)CC2=O)cc1 (stereo not given)	66*	16	-2	0	98
CC(C)(C)NC(=O)C(c1ccc(O)cc1)N(C(=O)CCC(=O)Nc1nccs1)c1ccccc1F (stereo not given)	2	29*	5	0	97
O=C(C1CCCC1)N1[C@H](CO)[C@H](c2ccccc2)C12CN(CCC(F)(F)F)C2	5	.	.	.	.
C[C@H](CO)N1C[C@H](C)[C@H](CN(C)C(=O)c2ccccc2)OCCCC[C@H](C)Oc2ccc(NC(=O)Nc3ccc(C(F)(F)F)cc3)cc2C1=O	10	.	7	.	.
COc1cccc(NC(=O)C[C@H]2CC[C@@H]3[C@H](COc4ccc(NC(=O)C5CCOCC5)cc4C(=O)N3C)O2)c1	-8	.	2	.	.
Cc1ccc(NC(=O)/C(=C\c2ccc([N+](=O)[O-])cc2)NC(=O)c2ccccc2)cc1	.	0	-6	58*	88
CC(C)Cc1ccc(C(C)C(=O)Nc2cccnc2)cc1 (stereo not given)	-15	7	-13	-1	91
COc1ccc(-c2ccncc2)cc1OC	107*	7	7	-2	96
COc1ccc(/C=N/NC(=O)CN(C2=NS(=O)(=O)c3ccccc32)c2ccccc2)cc1	31	-2	-7	-1	91
c1cn2cc(-c3ccc(CN4CCOCC4)cc3)ccc2n1	55*	6	.	3	98
CC=Cc1ccc2n(c1=O)C[C@H]1[C@H](CO)[C@@H](C(=O)N(C)C)N(C(=O)CC3CC3)[C@@H]21 (mixture of isomers)	23	.	-14	.	.
CCCNC(=S)Nc1cccc(C(F)(F)F)c1	-10	25*	2	-2	101
CC(C)NC[C@H]1[C@H](c2ccc(C3=CCCCC3)cc2)[C@@H](CO)N1C(=O)NC(C)C	-18	.	13	.	.
CC(C)NC(=O)N1C[C@H]2[C@@H](c3ccccc31)[C@@H](CO)N2C(=O)c1ccccc1	14	.	-4	.	.
CCC(C)Sc1ccc([C@H]2N[C@@](C)(C(=O)OC)[C@H]3C(=O)N(C)C(=O)[C@@H]23)cc1OC (stereo not given in full)	-7	-1	-1	6	97
CCOC(=O)Cn1c(=NC(=O)C(C)(C)C)sc2cc([N+](=O)[O-])ccc21	.	-13	-3	0	98
CC1(OC(=O)CCc2ccccc2)C(=O)C=C2C=C(c3ccc(C#N)cc3)N(CC3CC3)C=C2C1=O (stereo not given)	-4	18	0	0	101

Assay outcomes deposited in PubChem by several laboratories.
